Data taken from PubChem BioAssay (NCI).
Compounds without any hit were thinned out: in the full panel of roughly 83,000, 20% have a hit.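 Cells were grown in 96-well plates and exposed to the test compound at a single concentration for 48 hours; results are reported as percent growth, with values below 10 considered active.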 Active and inactive are the calls of the source.

Experiments:
Test in all cases: NCI-60 one-dose screen, 48 h (100 = growth as untreated, 0 = no growth, -100 = all killed)
Settings in all cases: 10 µM unless noted
DU-145 prostate = test system: DU-145 prostate
K-562 leukemia = test system: K-562 leukemia
MALME-3M melanoma = test system: MALME-3M melanoma
MDA-MB-231 breast = test system: MDA-MB-231 breast
RXF 393 renal = test system: RXF 393 renal
SF-268 CNS = test system: SF-268 CNS
SF-295 CNS = test system: SF-295 CNS
SF-539 CNS = test system: SF-539 CNS
UACC-257 melanoma = test system: UACC-257 melanoma
M14 melanoma = test system: M14 melanoma

Measured: growth

Cc1cc(C2(c3cc(C)c(O)cc3C)OS(=O)(=O)c3ccccc32)c(C)cc1O
inactive: DU-145 prostate 119% | K-562 leukemia 102% | MALME-3M melanoma 122% | MDA-MB-231 breast 100% | RXF 393 renal 114% | SF-268 CNS 103% | SF-295 CNS 107% | SF-539 CNS 105% | UACC-257 melanoma 87.7% | M14 melanoma 108%

Cc1ccc(S(=O)(=O)NC(=O)n2cc(-c3ccncc3)c(-c3ccc(Cl)c(O)c3)n2)cc1
inactive: DU-145 prostate 132% | K-562 leukemia 98.9% | MALME-3M melanoma 65% | MDA-MB-231 breast 89.8% | RXF 393 renal 114% | SF-268 CNS 117% | SF-295 CNS 109% | SF-539 CNS 92.1% | UACC-257 melanoma 99.4% | M14 melanoma 51.2%

O=C([O][Sn]([O]C(=O)c1ccccn1)([c]1ccccc1)[c]1ccccc1)c1ccccn1
inactive: DU-145 prostate 92.3% | K-562 leukemia 24% | MALME-3M melanoma 86.4% | MDA-MB-231 breast 87.4% | RXF 393 renal 41.7% | SF-268 CNS 83.5% | SF-295 CNS 127% | SF-539 CNS 97.4% | UACC-257 melanoma 73.9% | M14 melanoma 85.8%

C=C1CCC2C3(C)COC(c4ccccc4)OC3CCC2(C)C1/C=C/C1=CCOC1=O (stereo not given)
inactive: DU-145 prostate 14.9% | K-562 leukemia 32.4% | MALME-3M melanoma 105% | MDA-MB-231 breast 89.7% | SF-268 CNS 73.2% | SF-295 CNS 105% | SF-539 CNS 63.6% | UACC-257 melanoma 65.9% | M14 melanoma 53.4%
active: RXF 393 renal -14.6%

COc1cc(/C=C/C(=O)/C=C/c2cc(OC)c3c(c2)OCO3)cc2c1OCO2
inactive: DU-145 prostate 107% | K-562 leukemia 50.9% | MALME-3M melanoma 98.2% | MDA-MB-231 breast 80.2% | RXF 393 renal 72.4% | SF-268 CNS 88.7% | SF-295 CNS 94.5% | SF-539 CNS 100% | UACC-257 melanoma 103% | M14 melanoma 31.2%

O=[N+]([O-])c1ccc(C(c2ccccc2)c2ccccc2)cc1
inactive: DU-145 prostate 105% | K-562 leukemia 91.9% | MALME-3M melanoma 107% | MDA-MB-231 breast 86.3% | RXF 393 renal 100% | SF-268 CNS 98.7% | SF-295 CNS 88.7% | SF-539 CNS 104% | UACC-257 melanoma 96.9% | M14 melanoma 105%

C=C[C@@H]1C[C@@H]2Cc3c(C)cc(C)cc3N1O2
inactive: DU-145 prostate 108% | K-562 leukemia 89.8% | MALME-3M melanoma 77% | MDA-MB-231 breast 113% | RXF 393 renal 98.3% | SF-268 CNS 93% | SF-295 CNS 92.1% | SF-539 CNS 96.6% | UACC-257 melanoma 101% | M14 melanoma 104%

CCOC(=O)c1c(NS(=O)(=O)c2ccc(C)cc2)sc2c1CCC1(C2)OCCO1
inactive: DU-145 prostate 114% | K-562 leukemia 89.5% | MALME-3M melanoma 114% | MDA-MB-231 breast 99.7% | RXF 393 renal 103% | SF-268 CNS 93.6% | SF-295 CNS 93.1% | SF-539 CNS 93.7% | UACC-257 melanoma 96.2% | M14 melanoma 104%

O=C(Nc1ccncc1)C(=O)c1cn(S(=O)(=O)c2ccc(Oc3ccccc3)cc2)c2ccccc12
inactive: DU-145 prostate 96.8% | K-562 leukemia 81.5% | MALME-3M melanoma 84.9% | MDA-MB-231 breast 68.9% | RXF 393 renal 110% | SF-268 CNS 109% | SF-295 CNS 60% | SF-539 CNS 96.5% | UACC-257 melanoma 103% | M14 melanoma 102%

CCN(CC)CCC(CNc1c2ccc(Cl)cc2nc2ccc(OC)cc12)c1ccccc1 (stereo not given)
active: DU-145 prostate -23.3% | K-562 leukemia -21.8% | MALME-3M melanoma -85.1% | MDA-MB-231 breast -46.1% | RXF 393 renal -97.7% | SF-268 CNS 8.46% | SF-295 CNS -33.2% | SF-539 CNS -79.6% | UACC-257 melanoma -91.1% | M14 melanoma -87.9%

CC(C)(C)n1cc(-c2ccnc(NCCNS(=O)(=O)c3ccc(F)cc3)c2)c(-c2cccc(O)c2)n1
inactive: DU-145 prostate 74.9% | K-562 leukemia 15.4% | MALME-3M melanoma 53.5% | MDA-MB-231 breast 41% | RXF 393 renal 60% | SF-268 CNS 54.7% | SF-295 CNS 42.5% | SF-539 CNS 58.3% | UACC-257 melanoma 64.9% | M14 melanoma 46.2%

O=C(NS(=O)(=O)c1ccc2ccccc2c1)n1cc(-c2ccncc2)c(-c2ccc(Cl)c(O)c2)n1
inactive: DU-145 prostate 113% | K-562 leukemia 85.6% | MALME-3M melanoma 17.1% | MDA-MB-231 breast 49.6% | RXF 393 renal 52.9% | SF-268 CNS 96.2% | SF-295 CNS 91.1% | SF-539 CNS 80.9% | UACC-257 melanoma 31.9% | M14 melanoma 28.4%

Cc1ccc(-c2nc(C#N)c(S(=O)(=O)n3nc(-c4ccccc4)cc3N)o2)cc1
active: MALME-3M melanoma -34.9%
inactive: DU-145 prostate 105% | K-562 leukemia 13.3% | MDA-MB-231 breast 89% | RXF 393 renal 85% | SF-268 CNS 101% | SF-295 CNS 104% | SF-539 CNS 97% | UACC-257 melanoma 92.1% | M14 melanoma 83%

Oc1ccc2cc(Br)ccc2c1-c1c(O)ccc2cc(Br)ccc12
inactive: DU-145 prostate 78.2% | K-562 leukemia 54% | MALME-3M melanoma 97.9% | MDA-MB-231 breast 50.1% | RXF 393 renal 59.8% | SF-268 CNS 53.8% | SF-295 CNS 76.5% | SF-539 CNS 82% | UACC-257 melanoma 82.6% | M14 melanoma 58.9%

COc1ccc(-c2nc(-c3nc4cc(C)c(C)cc4[nH]3)cc3c2[nH]c2ccccc23)cc1
inactive: DU-145 prostate 84.7% | K-562 leukemia 11.4% | MALME-3M melanoma 73.1% | SF-268 CNS 80.5% | SF-295 CNS 25.4% | UACC-257 melanoma 89.1% | M14 melanoma 70.2%
active: MDA-MB-231 breast -49.5% | RXF 393 renal -63.8% | SF-539 CNS 5.88%

CCOC(=O)c1ccc2c(c1)nc(-c1ccc(OCc3ccccc3)c(OC)c1)n2-c1cc(C(C)(C)C)[nH]n1
inactive: DU-145 prostate 89.9% | K-562 leukemia 55.4% | MALME-3M melanoma 99.2% | MDA-MB-231 breast 109% | RXF 393 renal 83.6% | SF-268 CNS 88.1% | SF-295 CNS 35.8% | SF-539 CNS 88.2% | UACC-257 melanoma 101% | M14 melanoma 95.4%

O=C(Nc1ccncc1)C(=O)c1cn(S(=O)(=O)c2ccc(Br)cc2)c2ccccc12
inactive: DU-145 prostate 62.6% | K-562 leukemia 26.5% | MALME-3M melanoma 49.6% | MDA-MB-231 breast 43% | RXF 393 renal 60.1% | SF-268 CNS 52.2% | SF-295 CNS 29.6% | SF-539 CNS 43.8% | UACC-257 melanoma 69.4% | M14 melanoma 31.6%

Cc1ccc(S(=O)(=O)c2nc(-c3ccccc3)oc2S(C)(=O)=O)cc1
active: K-562 leukemia 2.49% | MALME-3M melanoma -77.8% | SF-539 CNS -23.1%
inactive: DU-145 prostate 30.4% | MDA-MB-231 breast 13.6% | RXF 393 renal 10.4% | SF-268 CNS 68.6% | SF-295 CNS 89.4% | UACC-257 melanoma 74.8% | M14 melanoma 17.8%

COc1cc(-c2nn(C(=O)NS(=O)(=O)c3ccccc3)cc2-c2ccncc2)ccc1Cl
inactive: DU-145 prostate 91.8% | K-562 leukemia 101% | MALME-3M melanoma 87.3% | MDA-MB-231 breast 70.5% | RXF 393 renal 63% | SF-268 CNS 58.6% | SF-295 CNS 85.1% | SF-539 CNS 74.8% | UACC-257 melanoma 89.1% | M14 melanoma 78.4%

C[n+]1c(/C=C/c2c(O)ccc3ccccc23)ccc2ccccc21
inactive: DU-145 prostate 49.1% | MALME-3M melanoma 40.4% | MDA-MB-231 breast 24.8% | RXF 393 renal 37.9% | SF-268 CNS 61.2% | SF-295 CNS 40.6% | UACC-257 melanoma 46.1% | M14 melanoma 34.3%
active: K-562 leukemia 6.81% | SF-539 CNS -14.9%

O=C(Nc1ccncc1)C(=O)c1cn(S(=O)(=O)c2ccccc2F)c2ccccc12
inactive: DU-145 prostate 24.9% | K-562 leukemia 22.8% | MALME-3M melanoma 41.2% | MDA-MB-231 breast 39.9% | RXF 393 renal 28.6% | SF-268 CNS 42.2% | SF-295 CNS 22.5% | UACC-257 melanoma 63.1% | M14 melanoma 14.8%
active: SF-539 CNS 6.94%

Cc1ccc(S(=O)(=O)NCCNc2nccc(-c3c(-c4cccc(N)c4)nc4sccn34)n2)cc1
inactive: DU-145 prostate 96.9% | K-562 leukemia 67.1% | MALME-3M melanoma 106% | MDA-MB-231 breast 85.9% | RXF 393 renal 102% | SF-268 CNS 86.7% | SF-295 CNS 95.6% | SF-539 CNS 101% | UACC-257 melanoma 91.1% | M14 melanoma 107%

CN1CCN(Cc2ccc(NC(=O)c3nc4ccc5[nH]ncc5c4c4c3CCC4)cc2C(F)(F)F)CC1
active: DU-145 prostate -90.1% | K-562 leukemia -46.6% | MALME-3M melanoma -55% | MDA-MB-231 breast -84.3% | SF-539 CNS -96% | UACC-257 melanoma -64.5% | M14 melanoma -84.5%
inactive: RXF 393 renal 67.9% | SF-268 CNS 98.2% | SF-295 CNS 99.8%

COc1ccc(-n2c(=O)sc3c(Cl)nc(C)nc32)c(OC)c1
inactive: DU-145 prostate 84.3% | K-562 leukemia 24.9% | MALME-3M melanoma 101% | MDA-MB-231 breast 80.4% | RXF 393 renal 93.5% | SF-268 CNS 63.3% | SF-295 CNS 104% | SF-539 CNS 105% | UACC-257 melanoma 85.1% | M14 melanoma 75.7%

NC(N)=Nc1nc2ccccc2o1
inactive: DU-145 prostate 89.3% | K-562 leukemia 104% | MALME-3M melanoma 119% | MDA-MB-231 breast 103% | RXF 393 renal 114% | SF-268 CNS 88.4% | SF-295 CNS 112% | SF-539 CNS 96.2% | UACC-257 melanoma 121% | M14 melanoma 80%

O=C1/C(=C/c2ccc([N+](=O)[O-])cc2)CN(C(=O)CCN2CCC(=NO)CC2)C/C1=C\c1ccc([N+](=O)[O-])cc1
active: DU-145 prostate -8.07% | K-562 leukemia 7.03% | MALME-3M melanoma -20.3% | MDA-MB-231 breast -69.1% | RXF 393 renal -76.5% | SF-268 CNS -22.4% | SF-295 CNS -28.6% | SF-539 CNS -42.8% | UACC-257 melanoma -4.87% | M14 melanoma -33.4%
